Test results from PubChem BioAssay AID504339 (National Center for Advancing Translational Sciences (NCATS), 2011).
About 17,000 (4.4%) of roughly 390,000 compounds were called active. Inconclusive results (about 8%) are left out. This excerpt belongs to a sample that is enriched for actives. A number with no mark means an inactive call. The call rests on the fitted dose curve; in most records, active means well fitted inhibition curve with a large enough effect; inconclusive means small, poorly fitted or top-dose-only effect; inactive means no such curve, though single readings can be large or run the other way.

The compounds below were run against Lysine-specific demethylase 4A (Homo sapiens) (UniProt O75164) (assay: qHTS Assay for Inhibitors of JMJD2A-Tudor Domain). Settings: AlphaScreen JMJD2A-Tudor / H3K4me3 peptide binding; series mostly up to 114 µM; activity change, negative = inhibition: at the top concentration.
Further: nearly all actives have a fitted effect of over 50% in size.
On the % scale 0 is the no-effect control and ±100 the full control effect; potency means the concentration at half of the fitted maximal effect.

Chain of Lysine-specific demethylase 4A (Homo sapiens) (O75164 whole entry, looked up, the tested form may be a part): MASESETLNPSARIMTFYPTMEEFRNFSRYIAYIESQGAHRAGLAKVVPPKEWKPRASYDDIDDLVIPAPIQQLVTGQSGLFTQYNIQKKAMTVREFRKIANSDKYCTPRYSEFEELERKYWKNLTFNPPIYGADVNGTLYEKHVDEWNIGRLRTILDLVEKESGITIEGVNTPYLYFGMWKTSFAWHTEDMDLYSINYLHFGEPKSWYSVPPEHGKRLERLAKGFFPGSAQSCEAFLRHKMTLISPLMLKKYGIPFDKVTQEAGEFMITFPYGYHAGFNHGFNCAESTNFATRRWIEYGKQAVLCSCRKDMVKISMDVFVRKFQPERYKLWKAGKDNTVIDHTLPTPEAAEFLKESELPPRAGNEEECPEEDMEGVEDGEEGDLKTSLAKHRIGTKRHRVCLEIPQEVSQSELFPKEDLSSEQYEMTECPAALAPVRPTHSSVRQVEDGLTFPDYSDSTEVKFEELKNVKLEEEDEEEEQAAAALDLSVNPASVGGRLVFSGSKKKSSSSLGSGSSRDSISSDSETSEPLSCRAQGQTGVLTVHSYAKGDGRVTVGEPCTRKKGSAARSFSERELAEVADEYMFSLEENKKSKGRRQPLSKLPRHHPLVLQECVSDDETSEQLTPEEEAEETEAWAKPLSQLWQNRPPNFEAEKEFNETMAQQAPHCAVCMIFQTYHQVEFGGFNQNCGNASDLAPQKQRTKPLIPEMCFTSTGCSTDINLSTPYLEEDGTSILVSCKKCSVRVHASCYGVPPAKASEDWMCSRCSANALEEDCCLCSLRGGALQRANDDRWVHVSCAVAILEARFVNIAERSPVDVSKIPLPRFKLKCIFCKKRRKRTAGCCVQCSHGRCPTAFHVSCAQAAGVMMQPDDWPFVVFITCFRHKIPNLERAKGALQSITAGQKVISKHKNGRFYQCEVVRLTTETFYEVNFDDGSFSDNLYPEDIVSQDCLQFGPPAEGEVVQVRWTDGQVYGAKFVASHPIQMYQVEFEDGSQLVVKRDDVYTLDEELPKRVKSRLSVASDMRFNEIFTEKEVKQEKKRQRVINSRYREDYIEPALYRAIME

Structure (SMILES) | Potency | activity change, negative = inhibition [%]
CCc1nnc(NC(=O)c2ccc(S(=O)(=O)NC3CCCCC3)cc2)s1 | – | -5.81
COc1ccc(CNCCCNCc2ccc(OC)c(OC)c2)cc1OC | – | -8.97
CCc1nnc(NC(=O)c2nc3nccc(C)n3n2)s1 | 35.5 µM (active) | –
COc1ccc(OCC(=O)Nc2nnc(-c3ccco3)s2)cc1 | 79.4 µM (active) | –
C/C(=N\N(C)C)c1ccc(OCCOc2ccc([N+](=O)[O-])cc2)cc1 | 44.7 µM (active) | –
O=C(CCCn1c(=O)c2cccn2c2cccnc21)NCc1ccc(F)cc1 | – | -6.59
COc1ccc(C)cc1-n1c(-c2ccc(C)cc2)cc2c1CC(C)(C)CC2=O | – | -27.3
CCC1CCCCN1C(=S)Nc1ccc(S(=O)(=O)Nc2ncccn2)cc1 (stereo not given) | 100 µM (active) | –
C[N+]1(CCNC(=O)/C=N/O)CCCCC1 | 50.1 µM (active) | –
COc1cccc2c1cc1c(=O)n(CC(=O)N3CCN(c4cccc(Cl)c4)CC3)nc(C)n12 | – | -10.5
Cc1ccc2c(c1)C1CN(C)CCC1N2S(=O)(=O)c1ccc(Oc2ccc([N+](=O)[O-])cc2)cc1 (stereo not given) | 22.4 µM (active) | –
CCS(=O)(=O)C1=NSC2=NC(=O)/C(=C\c3ccc(OS(=O)(=O)c4ccccc4)cc3)C(=N)N21 | 44.7 µM (active) | –
O=C1C(F)N([S+](=O)([O-])c2ccc3c(c2)OCCO3)CCN1[S+](=O)([O-])c1c(F)cccc1F (stereo not given) | – | -12.3
S=C(NCCc1ccccc1)NCc1ccccc1Cl | – | -6.57
S=c1[nH]nc2c3c4c(sc3ncn12)CCCC4 | 22.4 µM (active) | –
COc1ccc(C2c3c(oc4ccccc4c3=O)C(=O)N2Cc2ccc3c(c2)OCO3)cc1 (stereo not given) | – | -3.78
COc1cccc(Nc2nc3ccccc3c3nncn23)c1 | – | 8.56
COc1ccc(C(=O)COC(=O)C(O)c2ccccc2)c(OC)c1 (stereo not given) | – | -30
COC(=O)c1scc(-c2ccccc2)c1S(=O)(=O)Nc1ccccc1 | – | -4.81
O=C(NCC(c1ccc(Cl)cc1)N1CCOCC1)c1ccccc1F (stereo not given) | – | 1.32
CCS(=O)(=O)c1cc([N+](=O)[O-])c(Sc2ccccc2N)s1 | 44.7 µM (active) | –
O=C(CSc1nc2ccccc2nc1Cc1ccccc1)N1CCCCC1 | – | 8.77
Cc1c(N=Nc2ccc(N(C)C)cc2)c(=O)n(-c2ccccc2)n1C | – | -26.2
O=C(CCn1c(=S)[nH]c2ccccc2c1=O)NCCCN1CCCC1=O | 17.8 µM (active) | –
CCOC(=O)c1cccc(NC(=O)c2cc(CN3CCCC3)on2)c1 | – | -11.3

Structure (SMILES) | Potency | activity change, negative = inhibition [%]
CCNC(=O)c1cc2n(n1)CCCN(Cc1ccc(C)cc1)C2=O | – | 6.29
COc1cc(NC(=O)Cn2nc(-c3ccc(C)c(C)c3)ccc2=O)cc(OC)c1 | – | -12.3
Cc1cc(NC(=O)[C@H](C)NC(=O)c2ccco2)ccc1Br | – | -13
CCc1cccc(C)c1Nc1c(-c2ccc(N(C)C)cc2)nc2ncccn12 | 35.5 µM (active) | –
CN1CCN(C(=O)c2ccc(-c3ccc(Br)cc3)o2)CC1 | – | -26.3
Cc1ccc(C)c(NC(=O)Cn2ccn(-c3ccc(F)cc3)c(=O)c2=O)c1 | – | 0.658
Cc1ccc(C)c(Cn2c(C)c(CNCc3ccc(F)cc3)c(C(=O)O)c2C)c1 | – | -25.5
O=C(CCCCCn1c(=O)[nH]c2ccccc2c1=O)NCCc1c[nH]c2ccccc12 | – | -25.3
CC(CNC(=O)Cn1cnc2c(OCc3ccccc3)ncnc21)c1ccccc1 (stereo not given) | – | -17.3
COc1ccc(-n2cnc3cc(NCc4ccco4)ccc32)cc1 | 50.1 µM (active) | –
CCOc1ccc(CN2CCN(CCCc3ccccc3)C(CCO)C2)cc1 (stereo not given) | – | -24.3
O=C(NCc1ccc(Cl)cc1)c1ccc2c(c1)nnn2C1CCCC1 | – | -7.14
O=C(COc1ccccc1F)OCc1cc(=O)n2nc(C3CCCCC3)sc2n1 | – | -14.3
O=C(NC1CC(=O)N(c2ccc(Cl)cc2)C1)C1CCCC1 (stereo not given) | – | -2.92
Cc1ccc(/C=C(\C#N)C(=O)Nc2cc(C)ccc2C)cc1 | – | -13.4
O=C(Cn1ncc2c3ccccc3n(Cc3ccccc3)c2c1=O)NC1CCCCCC1 | – | -9.73
COc1ccc(CCC(=O)NCc2ccc3c(c2)CCN3C(=O)c2ccc(F)cc2)cc1 | – | -3.33
Cc1cccc(NC(=O)CSc2ncc(-c3ccccc3)[nH]2)c1C | – | -23.9
COc1cccc(N2CCN(c3ccc4nnc(CCC(=O)N5CCN(C)CC5)n4n3)CC2)c1 | – | -5.26
COc1ccc(CCNS(=O)(=O)c2cc(-c3cc(C)no3)ccc2C)cc1OC | – | -8.77
O=C(C1CCN(C2CCN(Cc3cccc4c3OCO4)CC2)CC1)N1CCOCC1 | – | -4.11
CC(C)OCC(O)CN1CCN(C(c2ccccc2)c2ccccc2)CC1 (stereo not given) | – | -8.28
CCOc1ccc(N(CC)S(=O)(=O)N2CCCC(C(=O)NCc3ccc(Cl)cc3)C2)cc1 (stereo not given) | – | -9.16
COC(=O)c1ccc(C(NC(=O)OCc2ccccc2)/C(C)=C/[C@@H](C)C(=O)NCc2ccc(OC)c(OC)c2)cc1 (stereo not given in full) | – | -17.3
COc1cc(CNCc2ccc(OC)c3ccccc23)cc(OC)c1OC | 25.1 µM (active) | –
